High-throughput results (PubChem)
This is a sample that favours compounds with a hit; in the whole collection about 5.5% have one here.
a7 integrin act: integrin-mediated muscular dystrophy alleviation activation. alpha7betagal myoblasts, beta-gal FDG fluorescence, 48 h. Potency, µM (titrated, usually from 38.3 µM), without a hit: top-dose activation, hits mostly activators. 350,000 tested, 0.064% active. AID 624291;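 further: 100% = response of the positive control SU9516; nearly all actives have a fitted effect of over 60% in size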
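alpha7betagal+/- myoblasts (passage 13, 250/well) treated 48 h at 37C with compounds at 1:260 dilution of DMSO stock. Lysed, then beta-galactosidase activity read as FDG fluorescence (ex 480/em 540) after 30 min, with pre-read for autofluorescence.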
BCR signal inh: blocks chronic active B-cell receptor signaling. ABC-DLBCL IkBa-CBG/CBR reporter, luminescence ratio, 4 h. Potency, µM (series often up to 46.1 µM), without a hit: at the highest dose activity change, negative = inhibition, actives largely listed as inhibitors. 340,000 tested, 0.05% active; active means well fitted inhibition curve with a large enough effect in the signal ratio, with a control signal flat, not every such curve was filed as active; inconclusive means small, poorly fitted or top-dose-only effect, or effect the other way, or a change in a side signal; the % refers to the signal ratio;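 further: plate controls were basal doxycycline-induced cells for no effect and cells given 10 µM MG132 for full effect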
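Doxycycline induced both beetle luciferases in TMD8 lymphoma cells; IKK-driven degradation limits the IkappaBalpha-fused green signal, while red luminescence normalises for cell number and nonspecific effects. Compounds tested up to 46 uM, 4 hrs.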
Mito fusion act: inhibitors of mitochondrial division or activators of mitochondrial fusion. 320,000 tested, 0.23% active. Potency, µM (series often up to 46.1 µM), without a hit: at the top dose growth rescue (activation), hits mostly activators. S. cerevisiae fusion-defective mutant growth rescue, CellTiterGlo 48 h; further: % of control where 0% means no effect; nearly all actives have a fitted effect of over 45% in size
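Read-out: ATP-based luminescence (CellTiterGlo, 10 min ambient) reporting growth of fusion-defective ts yeast after 48 hours at 37C on glycerol/ethanol YPEG medium in the presence of compound.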
RORgamma inh: inhibitors of mouse ROR gamma transcriptional activity | 310,000 tested, 5.4% active | P51450 | Drosophila S2 Gal4-RORgamma UAS-luciferase reporter, 20 h | Potency, µM (series often up to 53.6 µM), for the others: top-dose activity change, negative = inhibition, hits mostly inhibitors; further: on the % scale 0 is the no-effect control and ±100 the full control effect; nearly all actives have a fitted effect of over 60% in size
Target sequence (P51450 whole entry, looked up, the tested form may be a part): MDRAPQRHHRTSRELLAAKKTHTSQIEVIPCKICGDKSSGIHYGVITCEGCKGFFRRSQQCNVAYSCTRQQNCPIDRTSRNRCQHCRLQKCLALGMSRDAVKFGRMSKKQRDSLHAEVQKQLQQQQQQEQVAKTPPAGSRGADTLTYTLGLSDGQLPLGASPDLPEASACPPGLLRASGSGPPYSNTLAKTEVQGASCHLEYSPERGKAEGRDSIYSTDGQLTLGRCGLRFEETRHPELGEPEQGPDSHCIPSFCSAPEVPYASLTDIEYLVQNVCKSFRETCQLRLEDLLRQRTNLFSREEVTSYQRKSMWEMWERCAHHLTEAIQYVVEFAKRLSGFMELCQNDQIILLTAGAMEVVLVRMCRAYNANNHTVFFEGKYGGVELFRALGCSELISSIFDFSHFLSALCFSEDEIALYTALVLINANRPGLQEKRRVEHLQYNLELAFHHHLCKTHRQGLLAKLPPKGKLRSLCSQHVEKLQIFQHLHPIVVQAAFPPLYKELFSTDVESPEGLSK
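Luminescence from a UAS-regulated Photinus luciferase reporter in stably transfected Drosophila Schneider cells is measured; decreased signal marks ROR gamma inhibition. Fusion expression is induced by 700 uM copper sulfate for 20 hr.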
uPA surface inh: inhibitors of cell surface uPA generation; cell surface uPA generation assay, qHTS; 330,000 tested, 0.31% active; AID 540303; Potency, µM (highest dose often 38.3 µM), for inactives: at the highest dose activity change, negative = inhibition, actives largely listed as inhibitors; active means well fitted inhibition curve with a large enough effect; inconclusive means small, poorly fitted or top-dose-only effect; inactive means no such curve, though single readings can be large or run the other way; tested in mouse RAW 264.7 cells; further: on the % scale 0 is the no-effect control and ±100 the full control effect; nearly all actives have a fitted effect of over 55% in size
Gal4-VP16 FLuc: counter-screen for ROR gamma inhibitors: Gal4-VP16 reporter; Potency, µM (top dose mostly 53.6 µM), for inactives: top-dose activity, negative = inhibition, usual class: inhibitors; 310,000 tested, 3.5% active; Drosophila S2 Gal4-VP16 UAS-luciferase, luminescence, 20 h;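 further: Gal4-VP16 expression switched on by copper sulfate through the metallothionein promoter; on the % scale 0 is the no-effect control and ±100 the full control effect; nearly all actives have a fitted effect of over 50% in size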
* marks the source's active call; other numbers are inactive results; u = inconclusive; x = not tested or not shown; [ ] = remark or other dose. Unless noted, the call rests on the fitted dose curve; in most records, active means well fitted curve in the direction sought with a large enough effect; inconclusive means small, poorly fitted or top-dose-only effect, or another doubt; inactive means no such curve, though single readings can be large; an effect the other way counts as inactive or inconclusive. Potency means the concentration at half of the fitted maximal effect.

SMILES	a7 integrin act	BCR signal inh	Mito fusion act	RORgamma inh	uPA surface inh	Gal4-VP16 FLuc
O=C(NNC(=S)NC1CCCCC1)c1cccc(S(=O)(=O)Nc2ccccc2Cl)c1	23%	0%	5%	4µM*	2%	u
O=C(CC(Nc1ccccc1)C(=O)O)c1ccccc1 (stereo not given)	-33%	-1%	2%	11µM*	-1%	7.9µM*
CCOc1ccc(NC(=S)Nc2cc(C)[nH]n2)cc1	-16%	0%	-3%	3.2µM*	-5%	7.1µM*
CCOC(=O)c1nnn(CC(=O)N2N=C(c3ccccc3)CC2c2ccccc2)c1C(=O)OCC (stereo not given)	12%	3%	3%	13µM*	-6%	-19%
Cc1cc(NS(=O)(=O)c2ccc(NC(=O)Nc3cccc(C(F)(F)F)c3)cc2)no1	5%	u	-6%	2%	-1%	-2%
OCCCNC(=S)Nc1ccc2nc(-c3ccccn3)c(-c3ccccn3)nc2c1	-20%	-5%	-1%	40%	5%	1%
S=C1NC[C@H](CC2CCCCC2)N1CC1CCCCC1	-38%	21%	-11%	0.89µM*	-4%	5µM*
COc1cc(OC)cc(C(=O)NC(=S)Nc2cc3oc4ccccc4c3cc2OC)c1	38%	3%	-4%	1.4µM*	2%	u
COc1ccc(NC(=O)CS(=O)(=O)c2cn(CC(=O)N3CCOCC3)c3ccccc23)cc1	12%	u	-1%	7%	7%	-10%
O=C(O)C(Cc1ccc2c(c1)oc1ccccc12)NCP(=O)(O)O (stereo not given)	x	x	x	14%	x	-11%
COc1cccc(/C=N/NC(=O)CNC(=O)c2cccnc2)c1O	-11%	0%	3%	18µM*	-10%	-24%
Cc1ccc(NC(=O)c2cccnc2)c([N+](=O)[O-])c1	-14%	0%	1%	-5%[1.91 µM]	3.5µM*	0%
CS(=O)(=O)c1nc(-c2ccc(F)cc2)cc(C(F)(F)F)n1	-16%	u	-31%	2.5µM*	-5%	4.5µM*
O=C(N/N=C\c1ccc(Cl)cc1)c1sccc1-n1cccc1	16%	7%	1%	u	4%	-8%
CCc1ccc(-c2cc(-c3n[nH]c(=S)n3CC)c3ccccc3n2)cc1	x	-6%	u	2µM*	x	-23%
c1ccc2sc(SN3CCOCC3)nc2c1	24%	1%	-4%	10µM*	2%	7.1µM*
Cc1ccsc1CNCc1cc(Cl)ccc1O	2%	u	5%	x	-3%	x
O=C(O)c1cccc(CN2C(=O)S/C(=C/c3cccc([N+](=O)[O-])c3)C2=O)c1	-15%	u	-8%	5.6µM*	-8%	7.1µM*
Cc1ccc([N+](=O)[O-])cc1NC(=O)C(C)NS(=O)(=O)c1ccc(F)cc1 (stereo not given)	5%	-9%	22%	0%	2%	-2%
O=C(NCc1ccc(Cl)cc1)c1n[nH]c([N+](=O)[O-])c1Cl	-5%	-15%	3%	-7%	-12%	-9%[10 µM]
O=C(NC(=S)Nc1ccccc1C(=O)O)c1ccc2ccccc2c1	3%	u	-1%	2%	5%	1%
CC(=O)c1cnn(-c2c(Cl)cc(Cl)cc2Cl)c1C	7%	0%	1%	11%	5%	-1%
CC(=O)Nc1ccc(N2CCOCC2)c(S(=O)(=O)Nc2ccccc2Cl)c1	-13%	x	x	x	x	x
C=C1C=CS(=O)(=O)N(C(CC(C)C)C(=O)OC)C1 (stereo not given)	x	x	x	-5%	x	-7%
CCN(CC)c1ccc(NC(=O)c2ccco2)cc1	-8%	0%	3%	u	x	u
SMILES	a7 integrin act	BCR signal inh	Mito fusion act	RORgamma inh	uPA surface inh	Gal4-VP16 FLuc
Cc1ccc2nc(N)[nH]c(=O)c2c1Sc1ccncc1	x	x	x	14%	x	0%
C/C(=N\Nc1ccc2nncn2n1)c1ccccn1	u	-14%	-3%	8.9µM*	-2%	u
COc1ccc(-c2nc3cnc(N4CCOCC4)nc3n(Cc3cccc(OC)c3)c2=O)cc1	x	x	x	-22%	x	-1%
N/C(COc1ccc(F)cc1)=N\NC(=O)c1cccnc1Oc1ccccc1	4%	-2%	-3%	2.5µM*	-1%	4.5µM*
Cc1[nH]n(-c2ccccc2)c(=O)c1C(=O)Nc1ccccc1	10%	u	0%	8%	2%	-11%
CC(C)(C)NC(=O)CSc1nc(-c2ccc(F)cc2)cs1	4%	3%	-3%	-21%	2%	-7%
O=C1c2ccccc2NC(c2cnc3ccccc3n2)N1O (stereo not given)	-18%	u	-2%	10µM*	-4%	u
CCOC(=O)N1CCN(C(=O)c2cc(COc3ccc(OC)cc3Cl)on2)CC1	-39%	u	2%	u	-11%	-16%
C/C(=N\Nc1nc2ccccc2[nH]1)c1ccc([N+](=O)[O-])cc1	7%	1%	-12%	u	-5%	-13%
CS(=O)c1ccccc1O (stereo not given)	22%	-4%	1%	11µM*	10%	-4%
COc1ccccc1CNc1ccnc(-c2ccccc2OC)n1	x	x	x	10%	x	-6%
Cc1ccc(/C=N/n2c(COc3ccccc3)n[nH]c2=S)s1	10%	0%	5%	-6%	3%	-2%
CCNC(=S)Nc1cccc(F)c1C	0%	4%	1%	13µM*	-3%	-24%
Cc1cccc(C(=O)OCC(=O)N2CCCCCC2)c1O	-5%	-3%	6%	x	3%	x
O=[N+]([O-])c1ccc(P(=O)(Cc2ccccc2)c2ccccc2O)cc1 (stereo not given)	1%	4%	7%	-2%	-6%	0%
CNC(=S)N/N=C(\C)c1ccc(C)c(C)c1	42%	u	-6%	1.8µM*	-6%	5µM*
O=C(Nc1ccccc1)C(=O)Nc1ccccn1	6%	u	-4%	2.2µM*	u	5µM*
CCCCSc1nc(N)c(C#N)c(-c2cccs2)c1C#N	5%	u	4µM*	33%	x	3%
Cc1nc2ccc(Br)cn2c1C(=O)N/N=C\c1ccccc1[N+](=O)[O-]	7%	11%	7%	u	1%	-18%
CCCCOC1(c2ccccc2)NC(=S)NN=C1c1ccccc1 (stereo not given)	x	7%	15%	10µM*	x	u
CC(C)[C@H](NC(=O)c1c(F)cccc1F)C(=O)N1CCN(c2ccc(F)cc2)CC1	0%	1%	11%	0%	-2%	11%
CCc1nnc(NC(=O)C(NC(=O)c2ccccc2Cl)C(C)C)s1 (stereo not given)	8%	-1%	-5%	-7%	4%	2%
